Source: publication PMC5540273 (PLoS ONE, 2017)
pKd: −log10 of the molar value.

Assays:
NIM1 = system: T1, NIM1
T1 construct: gene MGC42105
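Note: kd values determined as follow-up on hits from a single-replicate KINOMEscan panel screen.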

Cc1c(Cn2c(C)nn3c(=O)cc(N4CCO[C@H](C)C4)nc23)cccc1C(F)(F)F [GSK2373690] was tested, and the pKd (MYLK4) was less than 5.00.
With Cc1ccc(-c2ccc3c(ccc4sc5c(c43)NC[C@@H](C)N=C5N(C)C)n2)cn1 the pKd (MYLK4) was less than 5.00.
COc1ccc(-c2cc3c(C)nc(N)nc3n([C@H]3CC[C@H](O)CC3)c2=O)cn1 gave a pKd (MYLK) of less than 5.00.
CCc1ccc(-c2ccc3c(c2)-c2nn(C)cc2S(=O)(=O)N3C)cc1 was tested, and the pKd (MYO3A) was less than 5.00.
In the case of COC(=O)c1c(-c2ccccc2)c2cc(Br)ccc2c(=O)n1Cc1ccc(NC(=O)CCC(=O)O)cc1, the pKd (MYO3A) was less than 5.00.
CCCC(=O)Nc1n[nH]c2ncc(-c3cccc4ccccc34)cc12 [SB-642057] gave a pKd (NEK10) of less than 5.00.
COc1cc(Nc2nccc(N3CCC(NC(=O)C(C)c4ccc(Cl)cc4)C3)n2)cc(OC)c1OC (centres unmarked) [GSK1379757] showed a pKd (NEK5) of 6.13.
COc1cc(Nc2nccc(N3CCC(NC(=O)C4COc5ccccc5O4)C3)n2)cc(OC)c1OC (centres unmarked) [GSK1379761] was tested, and the pKd (NEK5) was 6.43.
COc1cc2nccc(Nc3ccc(OCc4ccc(NC(C)=O)cc4)cc3)c2cc1OC.Cl [GW440135] showed a pKd (NEK7) of less than 5.00 and a pKd (NEK9) of less than 5.00.
O=C1NC(=O)C(c2ccccc2)=C1Nc1cccc(O)c1 [SB-390534] was tested, and the pKd (NIM1) was less than 5.00.
With COc1cc(Nc2ccnc3ccc(C(F)(F)F)cc23)cc(OC)c1OC [GW577382] the pKd (NIM1) was less than 5.00.
In the case of CCc1nc(-c2cccc(C)c2)c(-c2ccncc2)s1, the pKd (NLK) was 6.74.
Molecule OCCCNc1nccc(-c2c(-c3cccc(C(F)(F)F)c3)nn3cc(C(F)(F)F)ccc23)n1 [GW630813] has a pKd (NLK) of 6.64.
